Molecules are shown by their SMILES. Compounds without any hit were thinned out: in the full panel of roughly 83,000, 20% have a hit.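 Cells were grown in 96-well plates and exposed to the test compound at a single concentration for 48 hours; results are reported as percent growth, with values below 10 considered active.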 A number with no mark means an inactive call. Calls of active or inactive are those of the source.

Some test systems named below: SK-MEL-2 melanoma; EKVX NSCLC; SN12C renal; UO-31 renal; TK-10 renal; ACHN renal; CAKI-1 renal; A498 renal; CCRF-CEM leukemia; MOLT-4 leukemia; SR leukemia; RPMI-8226 leukemia; OVCAR-8 ovarian; OVCAR-5 ovarian; OVCAR-4 ovarian; SK-OV-3 ovarian; IGROV1 ovarian; OVCAR-3 ovarian; HS 578T breast; NCI/ADR-RES ovarian.
Holding throughout (assay): NCI-60 one-dose screen, 48 h (100 = growth as untreated, 0 = no growth, -100 = all killed)
Holding throughout (conditions): 10 µM unless noted

For `CC1=CCC(OC(=O)C(C)(C)CC(O)(C(C)O)C(O)C2(C)C=CC(Cc3ccc(C(C)C)cc3)(C(C)C)CC2)(C(C)C)CC1` (stereo not given), the growth in the assay on SK-MEL-2 melanoma was 110%; in the assay with EKVX NSCLC it was 98.3%; in the assay on SN12C renal, 105%; in the assay with UO-31 renal, 81.5%; in the assay on TK-10 renal it was 86.4%; in the assay with ACHN renal, 102%. Besides, the growth with CAKI-1 renal is 94.6%; in the assay with A498 renal, 76.2%; in the assay with CCRF-CEM leukemia it was 79.2%; in the assay with MOLT-4 leukemia, 94.1%; with SR leukemia, 99%; in the assay on RPMI-8226 leukemia, 108%. The growth with OVCAR-8 ovarian is 104%; in the assay on OVCAR-5 ovarian it was 94.9%; in the assay on OVCAR-4 ovarian, 102%; in the assay on SK-OV-3 ovarian it was 107%; with IGROV1 ovarian it was 95.5%; in the assay on OVCAR-3 ovarian, 102%. Further, the growth with HS 578T breast was 101%; in the assay with NCI/ADR-RES ovarian it was 98.2%.

On to `N#Cc1cccc(C2C3=C(COC3=O)N(CCO)c3cc4c(cc32)OCO4)c1` (stereo not given), for which the growth was 26.8% in the assay on SK-MEL-2 melanoma; 51.8% in the assay on EKVX NSCLC; 44.2% in the assay on SN12C renal; 43.4% with UO-31 renal; 50% with TK-10 renal; 39.2% in the assay with ACHN renal. Moreover, the growth in the assay with CAKI-1 renal was 29.7%; in the assay with A498 renal it was 11.9%; in the assay with CCRF-CEM leukemia it was 7.91% (active); with MOLT-4 leukemia, 24.8%; with SR leukemia it was 15.3%; in the assay on RPMI-8226 leukemia, 19.2%. In addition, the growth was 35.6% in the assay with OVCAR-8 ovarian; 69.5% with OVCAR-5 ovarian; 70.9% in the assay on OVCAR-4 ovarian; 23% in the assay with SK-OV-3 ovarian; 42.1% in the assay on IGROV1 ovarian; 3.12% (active) in the assay with OVCAR-3 ovarian. The growth with HS 578T breast is 20.2%; in the assay with NCI/ADR-RES ovarian it was 57.3%.

In the case of `O=C(Cc1ccc(/C=C/C(=O)c2ncc[nH]2)cc1)Nc1cc(C(F)(F)F)cc(C(F)(F)F)c1`, the growth with SK-MEL-2 melanoma is 110%; with EKVX NSCLC, 108%; with SN12C renal, 94.9%; in the assay with UO-31 renal, 62.9%; with TK-10 renal it was 115%; in the assay on ACHN renal, 105%. In addition, the growth with CAKI-1 renal was 78.5%; with A498 renal, 94.3%; in the assay with CCRF-CEM leukemia, 92.9%; with MOLT-4 leukemia it was 67.7%; in the assay on SR leukemia, 41.1%; in the assay with RPMI-8226 leukemia, -18% (active). The growth with OVCAR-8 ovarian is 87.1%; in the assay with OVCAR-5 ovarian, 103%; in the assay with OVCAR-4 ovarian, 100%; in the assay with SK-OV-3 ovarian, 105%; in the assay with IGROV1 ovarian, 84.4%; in the assay on OVCAR-3 ovarian, 59.3%. Besides, the figures for the growth in the assay with HS 578T breast and with NCI/ADR-RES ovarian were 87.6% and 102%, respectively.

For the molecule `O=C(CCCCCNC(=O)c1cc(=O)c(O)co1)Nc1ccccc1`, the growth in the assay on SK-MEL-2 melanoma was 105%; with EKVX NSCLC, 98.1%; in the assay with SN12C renal, 110%; in the assay on UO-31 renal, 83.9%; in the assay on TK-10 renal, 93.6%; in the assay with ACHN renal, 102%. In addition, the growth was 95.3% in the assay with CAKI-1 renal; 96% with A498 renal; 95.1% in the assay on CCRF-CEM leukemia; 106% in the assay on MOLT-4 leukemia; 101% in the assay with SR leukemia; 95.7% with RPMI-8226 leukemia. The growth was 104% in the assay with OVCAR-8 ovarian; 102% in the assay with OVCAR-5 ovarian; 110% in the assay with OVCAR-4 ovarian; 118% with SK-OV-3 ovarian; 106% in the assay on IGROV1 ovarian; 109% with OVCAR-3 ovarian. For the same molecule, the growth in the assay on HS 578T breast is 108%; in the assay with NCI/ADR-RES ovarian, 102%.

In the case of `CCCCCCCC/C=C\CCCCCCCCOc1ccc(CC(=O)NCC[N+]2(C)CCOCC2)cc1`, the growth in the assay on SK-MEL-2 melanoma is 112%; in the assay on EKVX NSCLC, 91.2%; in the assay on SN12C renal it was 64.1%; with UO-31 renal, 93.5%; in the assay with TK-10 renal it was 44.7%; in the assay with ACHN renal it was 82.9%. Moreover, the growth with CAKI-1 renal was 53.5%; with A498 renal, 91.8%; in the assay on CCRF-CEM leukemia, 53%; in the assay with MOLT-4 leukemia, 79.9%; in the assay on SR leukemia it was 71.7%; in the assay with RPMI-8226 leukemia it was 66.6%. Also, the growth is 73% in the assay with OVCAR-8 ovarian; 29.5% in the assay on OVCAR-5 ovarian; 97.3% in the assay on OVCAR-4 ovarian; 98.8% with SK-OV-3 ovarian; 5.35% (active) in the assay on IGROV1 ovarian; 98.1% in the assay on OVCAR-3 ovarian. In addition, the results for the growth with HS 578T breast and in the assay on NCI/ADR-RES ovarian were 72.5% and 104%, respectively.

Regarding `CN(C)CCCC1(c2ccc(F)cc2)OCc2cc(-c3cc4ccccc4s3)ccc21` (stereo not given), the growth is 72.3% with SK-MEL-2 melanoma; 46.8% with EKVX NSCLC; 37% with SN12C renal; 21% in the assay with UO-31 renal; 60.5% in the assay on TK-10 renal; 14.3% in the assay with ACHN renal. Besides, the growth in the assay with CAKI-1 renal is 21.4%; in the assay on A498 renal, 81%; in the assay on CCRF-CEM leukemia, 4.59% (active); in the assay on MOLT-4 leukemia it was -8.07% (active); with SR leukemia, -15% (active); in the assay with RPMI-8226 leukemia it was -3.17% (active). The growth is 7.22% (active) with OVCAR-8 ovarian; 55.8% with OVCAR-5 ovarian; 16.8% with OVCAR-4 ovarian; 68% with SK-OV-3 ovarian; -28% (active) in the assay on IGROV1 ovarian; -29.1% (active) in the assay with OVCAR-3 ovarian. Further, the results for the growth in the assay on HS 578T breast and with NCI/ADR-RES ovarian were 27.2% and 23.7%, respectively.

For `O=C(/C=C/c1ccc(Oc2ccc(Br)cc2)cc1)c1ccc(Br)cc1`, the growth in the assay with SK-MEL-2 melanoma was 96.5%; in the assay on EKVX NSCLC it was 103%; in the assay with SN12C renal it was 97.2%; in the assay on UO-31 renal it was 78.8%; with TK-10 renal, 95.2%; in the assay with ACHN renal it was 102%. The growth in the assay with CAKI-1 renal was 93.5%; in the assay with A498 renal, 73.6%; with CCRF-CEM leukemia, 91.9%; in the assay on MOLT-4 leukemia, 90.5%; with SR leukemia, 85.7%; with RPMI-8226 leukemia, 83.5%. Besides, the growth with OVCAR-8 ovarian is 94.7%; with OVCAR-5 ovarian, 110%; with OVCAR-4 ovarian it was 95%; in the assay with SK-OV-3 ovarian, 108%; in the assay on IGROV1 ovarian, 99%; in the assay with OVCAR-3 ovarian it was 102%. For the same molecule, the growth in the assay with HS 578T breast is 102%; in the assay on NCI/ADR-RES ovarian, 98.1%.

As to `N=C(N)c1ccc(-c2ccc(-c3ccccc3)s2)cc1`, the growth in the assay on SK-MEL-2 melanoma was 105%; with EKVX NSCLC, 84.6%; in the assay on SN12C renal, 70.3%; with UO-31 renal it was 83.5%; in the assay with TK-10 renal, 108%; in the assay on ACHN renal, 68.3%. Moreover, the growth in the assay on CAKI-1 renal was 14.5%; with A498 renal, 89.1%; with CCRF-CEM leukemia it was 21%; with MOLT-4 leukemia, -3.58% (active); in the assay on SR leukemia, 7.19% (active); with RPMI-8226 leukemia it was -4.15% (active). Besides, the growth is 38.1% in the assay with OVCAR-8 ovarian; 61.4% in the assay on OVCAR-5 ovarian; 45.8% in the assay with OVCAR-4 ovarian; 85.2% in the assay with SK-OV-3 ovarian; 60.2% with IGROV1 ovarian; 53.7% in the assay on OVCAR-3 ovarian. Besides, the growth was 87.8% in the assay on HS 578T breast and 89.2% in the assay with NCI/ADR-RES ovarian.

Values taken from PubChem BioAssay (NCI).
